# Screens from PubChem BioAssay.
# Rows were chosen to be rich in hits. Some 18% of all compounds tested hit in one or more screens of this group.
# RORgamma inh = ROR gamma (mouse) transcription inhibition | 310,000 compounds, 5.4% hits | Drosophila S2 Gal4-RORgamma UAS-luciferase reporter, 20 h | Potency, µM (doses to about 53.6 µM), inactives show top-dose activity change, negative = inhibition, most hits filed as inhibitors | P51450; also: potency is read from the fitted curve at half-maximal effect; nearly all actives have a fitted effect of over 60% in size
# Target sequence (P51450 whole entry, looked up, the tested form may be a part): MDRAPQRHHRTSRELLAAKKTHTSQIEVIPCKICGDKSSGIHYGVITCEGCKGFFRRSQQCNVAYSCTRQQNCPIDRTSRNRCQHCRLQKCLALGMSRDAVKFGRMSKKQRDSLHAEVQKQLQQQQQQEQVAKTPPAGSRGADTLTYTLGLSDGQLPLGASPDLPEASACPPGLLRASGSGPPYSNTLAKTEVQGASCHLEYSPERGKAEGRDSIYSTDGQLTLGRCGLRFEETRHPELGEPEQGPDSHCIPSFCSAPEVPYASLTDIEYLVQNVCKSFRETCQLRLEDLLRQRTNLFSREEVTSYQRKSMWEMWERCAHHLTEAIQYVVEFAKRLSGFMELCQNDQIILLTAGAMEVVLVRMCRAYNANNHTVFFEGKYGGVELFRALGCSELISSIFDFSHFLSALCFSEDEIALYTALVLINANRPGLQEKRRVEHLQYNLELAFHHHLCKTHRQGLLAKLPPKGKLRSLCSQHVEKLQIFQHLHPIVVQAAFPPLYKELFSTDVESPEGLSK
#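 Drosophila S2 cells stably expressing Gal4-DBD/mouse RORγ fusion under metallothionein promoter plus UAS-luciferase; compound 1 h, then 700 uM CuSO4 induction for 20 h at ambient temperature; inhibition read as reduced luminescence.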
# DT40 TDP1 CPT = DT40-hTDP1 cell growth loss with CPT; chicken DT40 Tdp1-/-;hTDP1 cells + 20 nM CPT, ATP luminescence, 48 h; Potency, µM (series often up to 46.2 µM), inactives show at the highest dose activity change, negative = growth inhibition, most hits filed as inhibitors; 420,000 compounds, 12% hits; AID 686979; also: potency is read from the fitted curve at half-maximal effect; nearly all actives have a fitted effect of over 55% in size
#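 Cell growth measured by CellTiter-Glo luminescence after a minimum 48 h, 37 C compound exposure with 20 nM CPT in Tdp1-knockout DT40 cells stably expressing hTDP1, seeded 400/well; qHTS titration format.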
# DT40 TDP1 no CPT = qHTS for Inhibitors of human tyrosyl-DNA phosphodiesterase 1 (TDP1): qHTS in cells in absence of CPT; DT40 Tdp1-/- hTDP1 cells, no CPT, ATP luminescence, 48 h; Potency, µM (series often up to 46.2 µM), for inactives: at the top dose activity change, negative = growth inhibition, actives largely listed as inhibitors; 420,000 compounds, 15% hits; AID 686978, 2013; also: potency is read from the fitted curve at half-maximal effect; nearly all actives have a fitted effect of over 55% in size
#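 Growth of hTDP1-complemented DT40 Tdp1-knockout cells is measured by ATP luminescence after at least 48 hr compound exposure at 37 °C, with DMSO substituting for the 20 nM CPT used in the parallel screen.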
# LDHA block = LDHA (human) enzyme inhibition; P00338; purified LDHA, NADH/diaphorase-resazurin fluorescence; stronger effect = lower value; activity change, % (values are at about 110 or 230 µM); 480,000 compounds, 0.15% hits; in the data active = activity change below about -30%; inconclusive = mostly about -25% to -30%;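 also: plate controls were DMSO wells for no effect and wells without enzyme for full effect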
#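 Enzyme activity of human lactate dehydrogenase 5 (2 nM; 0.06 mM NADH, 0.2 mM pyruvate, 5 min, RT) is measured via a resazurin/diaphorase fluorescence readout of residual NADH.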
# IL1B secr inh = inhibitors of inflammasome signaling (IL-1 beta secretion); THP-1 LPS/ATP IL-1B secretion, AlphaLISA, 16 h; stronger effect = lower value; activity change, % at 57.5 µM; 360,000 compounds, 4.7% hits; in the data active = activity change below about -50%; inconclusive = mostly about -30% to -49%
#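 Secreted IL-1B measured by AlphaLISA bead assay after 16 h compound exposure of THP-1 cells; compounds (final up to 57.5 uM) added 1 h before LPS (250 ng/mL) and ATP (1.25 mM) stimulation; lower signal means less secretion.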
# Gal4-VP16 FLuc = counter-screen for ROR gamma inhibitors: Gal4-VP16 reporter | 310,000 compounds, 3.5% hits | Potency, µM (top dose mostly 53.6 µM), for the others: at the top dose activity, negative = inhibition, actives largely listed as inhibitors | Drosophila S2 Gal4-VP16 UAS-luciferase, luminescence, 20 h;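 also: Gal4-VP16 expression switched on by copper sulfate through the metallothionein promoter; potency is read from the fitted curve at half-maximal effect; nearly all actives have a fitted effect of over 50% in size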
# * marks the source's active call; other numbers are inactive results; i = inactive; u = inconclusive; x = not tested or not shown; [ ] = remark or other dose. Unless noted, calls follow the shape of the dose curve; as a rule, active = well fitted curve in the direction sought with a large enough effect; inconclusive = small, poorly fitted or top-dose-only effect, or another doubt; inactive = no such curve, though single readings can be large; an effect the other way counts as inactive or inconclusive. Unless noted, % is scaled to controls: 0 for no effect and ±100 for the full control effect.
SMILES,RORgamma inh,DT40 TDP1 CPT,DT40 TDP1 no CPT,LDHA block,IL1B secr inh,Gal4-VP16 FLuc
Cc1cn2c3c(=O)[nH]c(=O)n(C)c3nc2n1CCN1CCN(Cc2ccc(F)cc2)CC1,x,x,x,-0.6,x,x
COc1ccc(Cl)cc1NC(=O)CCc1ncc(-c2ccc(Cl)cc2)o1,x,x,x,7.4,x,x
CCOC(=O)C1(C(=O)OCC)COC(=O)C1CN1Cc2cc3ccccc3nc2C1 (stereo unspecified),x,10.3µM*,9.2µM*,2.4,0.0,x
O=C(Nc1ccccc1)Nc1ccc2snnc2c1,u,u,18.4µM*,-5.2,-19.1,u
O=[N+]([O-])c1ccccc1C1Nc2cccc3cccc(c23)N1,1µM*,7.31µM*,u,19.5,-65.9*,-1.0%[0.365 µM]
CCOc1ccc(Nc2cc(C)c3ccccc3n2)cc1,-5.3%,u,u,1.4,0.0,-20.9%
Cc1ccc(CC(C)(O)CC(C)(O)Cc2ccc(C)cc2)cc1 (stereo unspecified),x,20.6µM*,18.4µM*,1.0,-3.1,x
CCN(Cc1ccccc1)c1ccc(/C=C/c2nccc3ccccc23)cc1,x,12.6µM*,u,2.3,x,x
CCOC(=O)c1cnc2ccc(OCC)cc2c1N1CCN(c2ccccc2)CC1,-9.1%,20.6µM*,25.9µM*,-1.4,-16.8,-9.1%
CCc1nc2ccc(C(=O)Nc3cccc(NS(C)(=O)=O)c3)cn2c1N(CCC(C)C)CCN(C)C,x,16.4µM*,18.4µM*,-3.0,u,x
Cc1sc2nc(C(C)Sc3nnnn3C3CCCC3)[nH]c(=O)c2c1C (stereo unspecified),x,x,x,0.6,x,x
Cc1ccc(-c2nc(CSCC(=O)N3CCOCC3)c(C)o2)cc1,-0.4%,-2.6%,-15.7%,-9.2,18.3,2.2%
O=C1CC(c2ccc3c(c2)OCCO3)Oc2ccccc21 (stereo unspecified),-12.2%,u,-19.9%,-11.1,-12.3,-5.8%
CN(Cc1ccccc1)C(=O)Nc1ccc2oc(C3CC3)nc2c1,x,x,x,-4.7,x,x
O=C(NNC(=S)Nc1ccc(Cl)cc1Cl)c1ccc(N2CCOCC2)c([N+](=O)[O-])c1,11.2µM*,-1.6%,-3.6%,-14.8,-11.2,u
Cc1ccc(NC(=S)NN2CCOCC2)c(C)c1,11.2µM*,2.8%,7.1%,-7.3,-17.3,u
COc1ccc(NC(=O)CCN2CCN(c3ccc(F)cc3)CC2)cc1,14.3%,23.1µM*,u,-3.8,-2.0,0.1%
Cc1c(N2C(=O)/C(=C\c3ccccc3O)SC2=S)c(=O)n(-c2ccccc2)n1C,u,7.31µM*,u,-1.6,u,u
O=C(Nc1cccc(Cl)c1)C1C2C=CC3(O2)C1C(=O)N(CCCN1CCCCC1)C3C(=O)NC1CCCCC1 (stereo unspecified),0.2%,14.5%,7.1%,-2.9,4.7,-3.4%
N#CC1=C(SCC(=O)Nc2ccccc2)NC(=O)CC1c1ccco1 (stereo unspecified),x,7.31µM*,18.4µM*,-5.3,-6.9,x
Cc1cc(C2CCCN2Cc2coc(-c3ccc(F)cc3)n2)on1 (stereo unspecified),x,x,x,-5.6,x,x
NC(=O)c1ccccc1NC(=O)/C=C/c1ccc(Cl)cc1,-2.3%,u,16.4µM*,-4.8,-14.4,5.0%[0.365 µM]
Cc1ccc(NS(=O)(=O)c2ccc(NN)c([N+](=O)[O-])c2)c(C)c1,x,x,x,-1.3,x,x
CCOc1cccc(C(=O)Nc2ccc3[nH]ncc3c2)c1,-34.3%,6.9%,-14.8%,-6.6,-22.1,-22.2%
COc1ccc(NC(=S)N2CCN(S(=O)(=O)c3ccccc3)CC2)cc1OC,8.0%,-19.4%,-16.8%,8.1,i,-0.1%
Cc1ccccc1NC(=O)C1CCCN(S(=O)(=O)c2cccc3cccnc23)C1 (stereo unspecified),0.3%,u,u,1.0,18.5,-2.6%
Cc1ccc(-n2nc(C)c3c(C)c(CCC(=O)O)c(C)nc32)cc1,-5.2%,9.1%,5.5%,-10.2,50.9,-15.2%
S=C(c1cn(CCOc2ccccc2)c2ccccc12)N1CCCC1,7.08µM*,17.8µM*,20µM*,-3.7,-21.3,-1.8%[0.365 µM]
CC(CC(=O)Nc1ccc2c(c1)c(=O)n(C)n2Cc1ccc(Cl)cc1)C(F)(F)F (stereo unspecified),x,u,9.2µM*,0.3,-16.6,x
Cc1ccc(-c2cc(C(=O)NC3CCCCC3)no2)cc1,14.9%,3.0%,-22.2%,-6.1,-14.5,-7.2%
